# Where “and” joins values, the source holds several entries; their conditions need not be identical. Identical values can stand only once. Results filed as inconclusive are left out. Calls of active or inactive are those of the source. Unless noted, no cut-off is given here; in the data, nearly all actives have AC50 up to about 26 µM.
# Assays:
# [1] = viability loss in pontine glioma line – cell-based, SU-DIPG-XVII, MIPE5.0, CellTiter-Glo, qHTS, dose response (AID 1347060); conditions: CellTiter-Glo ATP luminescence;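 for AC50: cells exposed to compound for 48 hours before viability readout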
# [2] = viability loss in pontine glioma line – cell-based, SU-DIPG-XIII, MIPE5.0, CellTiter-Glo, qHTS, dose response (AID 1347064; cut-off not given, nearly all actives have AC50 up to about 23 µM;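 for AC50: cells exposed to compound for 48 hours before the viability read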); conditions: CellTiter-Glo ATP luminescence
# [3] = viability loss in pontine glioma line – cell-based, SU-DIPG-XXV, MIPE5.0, CellTiter-Glo, qHTS, dose response (AID 1347065); conditions: CellTiter-Glo ATP luminescence;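 note: cells exposed to compound for 48 hours before ATP readout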
# [4] = growth inhibition of DIPG cells – cell-based, MIPE5.0 library, qHTS (AID 1347068; cut-off not given, nearly all actives have IC50 up to about 30 µM;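 for IC50: cells exposed to compound for 48 hours before viability readout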); conditions: SU-DIPG-XXV viability
# [5] = JHH-DIPG-1 glioma cell viability, MIPE5.0 library, CellTiter-Glo luminescence, qHTS (AID 1347067); conditions: JHH-DIPG-1 glioma viability, CellTiter-Glo ATP luminescence;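 note: cells exposed to compound for 48 hours before readout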
# [6] = viability loss with induced miR-34 in A549 – imaging, A549 dox-inducible miR-34, nuclei and caspase counts, primary screen (AID 1347080;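 active = compounds whose cell count with miR-34 switched on is under 0.7 times the count with it off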); conditions: A549 miR-34 inducible, Hoechst nuclei count, 48 h
# [7] = MELAS cybrid and Rieske KO viability enhancers – cell-based, MELAS cybrids, Rieske KO mouse fibroblasts, CellTiter-Glo, primary screen (AID 1508586;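 active = mean z-score across replicates of 1.96 or higher in either the MELAS or the Rieske mutant cell line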;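 note: z relative to plate mean and SD of compound and empty wells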); conditions: low glucose
# [8] = stronger effect = lower value, cell number ratio, induced over uninduced
# [9] = measured here: relative caspase fold change +Dox/-Dox
# [10] = measured here: total cells with miR-34 induction, stronger effect = lower value
# [11] = measured here: total cells without miR-34 induction
# [12] = MELAS cybrid survival, CellTiter-Glo 48 h, stronger effect = higher value
# [13] = Rieske KO mouse fibroblast survival, CellTiter-Glo 72 h
smiles,measurement,setting,value
CC(=NNC(=O)c1cccc(S(=O)(=O)N2CCOCC2)c1)c1cc(Cl)ccc1O,AC50,[1],8.33 µM (active)
same,AC50,[2],6.61 µM (active)
same,AC50,[3],5.9 µM (active)
same,outcome,[4],inactive
O=C(O)c1ccc(CN2CCC(CN[C@@H]3C[C@H]3c3ccccc3)CC2)cc1,outcome,[1],inactive
same,outcome,[2],inactive
same,outcome,[3],inactive
same,outcome,[4],inactive
C[C@@H]1O[C@@H](O[C@@H]2\C=C/C=C\C=C/C=C\C[C@H](C)OC(=O)/C=C\[C@H]3O[C@@H]3C[C@H](O)C[C@]3(O)C[C@@H](O)[C@@H](C(=O)O)[C@H](C2)O3)[C@H](O)[C@H](N)[C@@H]1O,outcome,[1],inactive
same,outcome,[2],inactive
same,outcome,[5],inactive
same,outcome,[4],inactive
O=C(Nc1ccc(-c2ccnc(Nc3ccc(N4CCOCC4)cc3)n2)cc1)C1CCCN1 (stereo not drawn),AC50,[1],18.6 µM (active)
same,AC50,[2],18.6 µM (active)
same,AC50,[3],16.6 µM (active)
same,outcome,[4],inactive
same,fold change,[6]; [8],0.711 (inactive)
same,fold change,[6]; [9],0.977
same,cell count,[6]; [10],5090
same,cell count,[6]; [11],7160
same,z-score,[7]; [12],-0.234 (inactive)
same,z-score,[7]; [13],-0.152
CC(C)(C(=O)NCC(F)(F)C(F)(F)F)C(=O)N[C@@H]1C(=O)Nc2ccccc2-c2ccccc21,outcome,[1],inactive
same,outcome,[2],inactive
same,outcome,[5],inactive
same,outcome,[4],inactive
Cc1nc(NC(=O)N2CCCC2C(N)=O)sc1-c1ccnc(C(C)(C)C(F)(F)F)c1 (stereo not drawn),AC50,[1],5.25 µM (active)
same,AC50,[2],2.63 µM (active)
same,AC50,[3],2.35 µM (active)
same,IC50,[4],13.2 µM (active)
same,fold change,[6]; [8],0.937 (inactive)
same,fold change,[6]; [9],0.696
same,cell count,[6]; [10],5770
same,cell count,[6]; [11],6170
same,z-score,[7]; [12],-0.255 (inactive)
same,z-score,[7]; [13],-0.201
CS(=O)(=O)Nc1cc2occ(NC=O)c(=O)c2cc1Oc1ccccc1,outcome,[1],inactive
same,outcome,[2],inactive
same,outcome,[5],inactive
same,outcome,[4],inactive
NC1CCCN(c2c(/C=C3\SC(=O)NC3=O)cccc2-c2ccccc2)C1 (stereo not drawn),outcome,[1],inactive
same,outcome,[2],inactive
same,outcome,[5],inactive
same,outcome,[4],inactive
CN[C@@H](C)C(=O)N[C@@H]1C(=O)N(Cc2c(C)ccc3ccccc23)c2ccc(C#N)cc2N(C(C)=O)[C@H]1C,outcome,[1],inactive
same,outcome,[2],inactive
same,outcome,[5],inactive
same,outcome,[4],inactive
O=[N+]([O-])c1ccc(-c2nc(-c3ccc(F)cc3)c(-c3ccncc3)[nH]2)cc1,AC50,[1],26.3 µM (active)
same,AC50,[2],18.6 µM (active)
same,AC50,[3],26.3 µM (active)
same,outcome,[4],inactive
same,fold change,[6]; [8],1.15 (inactive) and 0.939 (inactive)
same,fold change,[6]; [9],1.13 and 1.14
same,cell count,[6]; [10],4420 and 5750
same,cell count,[6]; [11],3850 and 6120
CCn1c(=O)c(-c2ccc(-c3cncc(C)n3)cc2Cl)cc2cnc(NCCC3CCN(C)CC3)nc21,outcome,[1],inactive
same,outcome,[2],inactive
same,outcome,[5],inactive
same,IC50,[4],1.86 µM (active)
C[C@@H]1CN(CC(=O)N2CC(C)(C)c3ncc(Cc4ccc(F)cc4)cc32)[C@@H](CN2CCOC[C@H]2C)CN1,outcome,[1],inactive
same,outcome,[2],inactive
same,outcome,[5],inactive
same,outcome,[4],inactive
CCCN1CCN(c2ccc(C(=O)NC3(C(=O)NCC#N)CCCCC3)cc2)CC1,outcome,[1],inactive
same,outcome,[2],inactive
same,outcome,[5],inactive
same,outcome,[4],inactive
